Test systems include T-47D breast; BT-549 breast; MDA-MB-435 melanoma; SW-620 colon; MCF7 breast; HCT-116 colon; HCC-2998 colon; KM12 colon.
What all share (test): NCI-60 one-dose screen, 48 h (100 = growth as untreated, 0 = no growth, -100 = all killed)
What all share (conditions): 10 µM unless noted

The panel holds about 83,000 compounds, 20% with a hit somewhere; the sample as a whole holds those more often.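 The endpoint reported here, percent growth, reads 100 for growth as untreated, 0 for no net growth and -100 for all cells dead.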 Unmarked numbers belong to inactive results. The source made the active and inactive calls. The calls were made as follows: active = growth percent below 10; inactive = the rest.

As to `CNC(=O)c1cc(Oc2ccc3nc(NC(=O)c4ccc5ncccc5c4)sc3c2)ccn1`, the growth with T-47D breast is 51.3%; in the assay with BT-549 breast it was 82.4%; in the assay on MDA-MB-435 melanoma, 91.6%; in the assay on SW-620 colon it was 112%; with MCF7 breast it was 88%; in the assay on HCT-116 colon it was 103%. For the same molecule, the values for the growth in the assay with HCC-2998 colon and with KM12 colon were 106% and 101%, respectively.

In the case of `O=C1CC(C(F)(F)F)Cc2nc3ccc(Br)cc3cc21` (stereo not drawn), the growth with T-47D breast was 62.9%; in the assay on BT-549 breast, 96.3%; in the assay on MDA-MB-435 melanoma, 94.4%; in the assay with SW-620 colon, 92.4%; in the assay with MCF7 breast, 74.3%; in the assay with HCT-116 colon, 73.9%. Besides, the growth in the assay on HCC-2998 colon is 109%; in the assay on KM12 colon, 64.4%.

Regarding `COc1ccc(-c2nc3ccccn3c2/C=C/C(=O)c2cc(OC)c(OC)c(OC)c2)cc1OC`, the growth was 2.52% (active) in the assay on T-47D breast; -0.101% (active) in the assay on BT-549 breast; 20.3% in the assay with MDA-MB-435 melanoma; 14.6% with SW-620 colon; 4.01% (active) with MCF7 breast; 10.3% in the assay with HCT-116 colon. Further, the growth with HCC-2998 colon is 16.4%; in the assay on KM12 colon, 3.9% (active).

In the case of `C[n+]1c2ccccc2nc2c(N)cc(N)cc21`, the growth in the assay on T-47D breast is 54.2%; with BT-549 breast, 46%; in the assay on MDA-MB-435 melanoma it was 126%; in the assay on SW-620 colon it was 87.1%; in the assay on MCF7 breast, 82.7%; with HCT-116 colon, 78.2%. Besides, the figures for the growth with HCC-2998 colon and in the assay on KM12 colon were 92.4% and 63.8%, respectively.

Consider `NS(=O)(=O)c1ccc(CCN2C(=O)/C(=C\c3ccccc3)C=C2c2ccc(Cl)cc2)cc1`, for which the growth in the assay on T-47D breast was 88.9%; in the assay with BT-549 breast, 96.4%; in the assay with MDA-MB-435 melanoma it was 99.8%; with SW-620 colon, 99.2%; in the assay on MCF7 breast it was 81.2%; in the assay with HCT-116 colon, 96.5%. The values for the growth with HCC-2998 colon and in the assay on KM12 colon were 105% and 99%, respectively.

For the molecule `CCCCCCCCN(CCCCCCCC)CC(O)c1ccc(Cl)c(C)c1Cl` (stereo not drawn), the growth was 75.9% in the assay with T-47D breast; 117% in the assay with BT-549 breast; 91.4% in the assay on MDA-MB-435 melanoma; 44.5% with SW-620 colon; 90.4% with MCF7 breast; 63.5% with HCT-116 colon. In addition, the growth was 85.3% in the assay with HCC-2998 colon and 79.6% with KM12 colon.

Source of the values: PubChem BioAssay (NCI).
